Laboratory results reported in PubChem BioAssay AID1159580 (chemical genetic matrix, 2015).
“And” between values parts separate entries of the source, which are not always exact repeats. Equal values may be shown once. Among all 5,500 compounds or so, about 2,000 (36%) were called active. Inconclusive results (about 18%) are left out. No stated cut-off is given here; in the data, active means normalized growth mostly below about 0.91 (no sharp cut-off); inconclusive means no clear call, values can overlap the other calls; inactive means mostly above about 0.92. The list shows a part of the results. More than one record can exist for a structure, and the calls need not agree.

Assay: chemical genetic growth profiling, strain panel (AID 1159580);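 further: tested at 20 µM; growth read once vehicle control cultures reached saturation at 30 °C; 1 = growth at the plate median or of vehicle wells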
Conditions: S. cerevisiae deletion strains, growth OD

In the case of `CC(C)COCC(CN(Cc1ccccc1)c1ccccc1)N1CCCC1` (stereo not given), the normalized growth (locus YAL013W, strain DEP1, stronger effect = lower value) is reported as 0.871 (active), the normalized growth (locus YAL021C, strain ccr4, stronger effect = lower value) is reported as 0.962 (inactive) and the normalized growth (locus YAL026C, strain drs2, stronger effect = lower value) is reported as 1.01 (inactive). The normalized growth (locus YAL030W, strain snc1, stronger effect = lower value) was 1.03 (inactive), the normalized growth (locus YAL040C, strain CLN3, stronger effect = lower value) was 1.09 (inactive) and the normalized growth (locus YBL061C, strain skt5, stronger effect = lower value) was 1.04 (inactive). The normalized growth (locus YBR009C, strain hhf1, stronger effect = lower value) was 1 (inactive), the normalized growth (locus YBR021W, strain FUR4, stronger effect = lower value) was 0.594 (active) and the normalized growth (locus YBR023C, strain chs3, stronger effect = lower value) was 1.02 (inactive). The normalized growth (locus YBR171W, strain sec66, stronger effect = lower value) was 1.06 (inactive), the normalized growth (locus YBR229C, strain ROT2, stronger effect = lower value) was 0.953 (inactive) and the normalized growth (locus YBR231C, strain swc5, stronger effect = lower value) was 1.01 (inactive). The normalized growth (locus YBR279W, strain paf1, stronger effect = lower value) was 1.04 (inactive), the normalized growth (locus YCL011C, strain gbp2, stronger effect = lower value) was 1.02 (inactive) and the normalized growth (locus YCL016C, strain dcc1, stronger effect = lower value) was 1.02 (inactive). For the same compound, the normalized growth (locus YCL029C, strain bik1, stronger effect = lower value) was 0.978 (inactive), the normalized growth (locus YCL061C, strain MRC1 (second series), stronger effect = lower value) was 1.01 (inactive) and the normalized growth (locus YCL061C, strain MRC1, stronger effect = lower value) was 1.02 (inactive). The normalized growth (locus YCL069W, strain vba3, stronger effect = lower value) was 1.05 (inactive), the normalized growth (locus YCR088W, strain abp1, stronger effect = lower value) was 1.04 (inactive) and the normalized growth (locus YDL005C, strain med2, stronger effect = lower value) was 1.05 (inactive). For the same compound, the normalized growth (locus YDL035C, strain GPR1, stronger effect = lower value) was 0.864 (inactive), the normalized growth (locus YDL040C, strain nat1, stronger effect = lower value) was 1.02 (inactive) and the normalized growth (locus YDL074C, strain BRE1, stronger effect = lower value) was 0.694 (active). The normalized growth (locus YDL101C, strain DUN1, stronger effect = lower value) was 0.926 (inactive), the normalized growth (locus YDL134C, strain PPH21, stronger effect = lower value) was 0.9 (inactive) and the normalized growth (locus YDL185W, strain tfp1, stronger effect = lower value) was 0.978 (inactive). For the same compound, the normalized growth (locus YDL192W, strain arf1, stronger effect = lower value) was 0.977 (inactive), the normalized growth (locus YDR001C, strain nth1, stronger effect = lower value) was 1.03 (inactive) and the normalized growth (locus YDR069C, strain doa4, stronger effect = lower value) was 1.02 (inactive). The normalized growth (locus YDR101C, strain arx1, stronger effect = lower value) was 0.929 (inactive), the normalized growth (locus YDR137W, strain rgp1, stronger effect = lower value) was 1.1 (inactive) and the normalized growth (locus YDR150W, strain NUM1, stronger effect = lower value) was 0.965 (inactive). For the same compound, the normalized growth (locus YDR159W, strain sac3, stronger effect = lower value) was 1.03 (inactive), the normalized growth (locus YDR162C, strain NBP2, stronger effect = lower value) was 0.802 (active) and the normalized growth (locus YDR195W, strain ref2) was 1.07 (inactive). The normalized growth (locus YDR297W, strain sur2, stronger effect = lower value) was 1.02 (inactive), the normalized growth (locus YDR318W, strain mcm21, stronger effect = lower value) was 0.947 (inactive) and the normalized growth (locus YDR334W, strain swr1, stronger effect = lower value) was 1.03 (inactive). For the same compound, the normalized growth (locus YDR335W, strain msn5, stronger effect = lower value) was 1.06 (inactive), the normalized growth (locus YDR388W, stronger effect = lower value) was 0.814 (active) and the normalized growth (locus YDR392W, strain spt3, stronger effect = lower value) was 0.934 (inactive). The normalized growth (locus YDR502C, strain sam2, stronger effect = lower value) was 0.914 (active), the normalized growth (locus YEL003W, strain gim4, stronger effect = lower value) was 1.04 (inactive) and the normalized growth (locus YEL037C, strain rad23, stronger effect = lower value) was 1.03 (inactive). For the same compound, the normalized growth (locus YEL061C, strain CIN8 (second series), stronger effect = lower value) was 1.03 (inactive), the normalized growth (locus YEL061C, strain CIN8, stronger effect = lower value) was 0.973 (inactive) and the normalized growth (locus YER002W, strain NOP16, stronger effect = lower value) was 1.02 (inactive). For the same compound, the normalized growth (locus YER015W, strain faa2, stronger effect = lower value) was 1.01 (inactive), the normalized growth (locus YER016W, strain bim1, stronger effect = lower value) was 1.02 (inactive) and the normalized growth (locus YER110C, stronger effect = lower value) was 0.96 (inactive). The normalized growth (locus YER111C, strain swi4, stronger effect = lower value) was 1.06 (inactive), the normalized growth (locus YER155C, strain BEM2 (second series), stronger effect = lower value) was 0.884 (inactive) and the normalized growth (locus YER155C, strain BEM2, stronger effect = lower value) was 1.02 (inactive). For the same compound, the normalized growth (locus YER167W, strain BCK2, stronger effect = lower value) was 0.958 (inactive), the normalized growth (locus YFR010W, strain ubp6, stronger effect = lower value) was 0.998 (inactive) and the normalized growth (locus YGL078C, strain dbp3, stronger effect = lower value) was 0.978 (inactive). For the same compound, the normalized growth (locus YGL086W, strain mad1, stronger effect = lower value) was 0.903 (active), the normalized growth (locus YGL167C, strain pmr1, stronger effect = lower value) was 1.04 (inactive) and the normalized growth (locus YGL173C, strain kem1, stronger effect = lower value) was 1.01 (inactive). The normalized growth (locus YGL227W, strain vid30, stronger effect = lower value) was 1.03 (inactive), the normalized growth (locus YGL240W, strain doc1, stronger effect = lower value) was 0.99 (inactive) and the normalized growth (locus YGL248W, strain PDE1, stronger effect = lower value) was 0.849 (active). The normalized growth (locus YGL253W, strain hxk2, stronger effect = lower value) was 1.05 (inactive), the normalized growth (locus YGR078C, strain PAC10, stronger effect = lower value) was 0.786 (active) and 0.987 (inactive) and the normalized growth (locus YGR135W, strain pre9, stronger effect = lower value) was 0.849 (active). For the same compound, the normalized growth (locus YGR229C, strain SMI1, stronger effect = lower value) was 0.434 (active), the normalized growth (locus YGR252W, strain gcn5, stronger effect = lower value) was 0.734 (active) and the normalized growth (locus YHR013C, strain ard1, stronger effect = lower value) was 1.03 (inactive). The normalized growth (locus YHR027C, strain rpn1, stronger effect = lower value) was 1 (inactive), the normalized growth (locus YHR030C, strain SLT2, stronger effect = lower value) was 0.771 (active) and 0.959 (inactive) and the normalized growth (locus YHR079C, strain IRE1 (second series), stronger effect = lower value) was 0.972 (inactive). The normalized growth (locus YHR079C, strain IRE1, stronger effect = lower value) was 0.998 (inactive), the normalized growth (locus YHR094C, strain hxt1, stronger effect = lower value) was 0.987 (inactive) and the normalized growth (locus YHR129C, strain ARP1, stronger effect = lower value) was 0.949 (inactive). The normalized growth (locus YHR142W, strain chs7, stronger effect = lower value) was 1.04 (inactive), the normalized growth (locus YHR200W, strain rpn10, stronger effect = lower value) was 0.975 (inactive) and the normalized growth (locus YIL066C, strain RNR3, stronger effect = lower value) was 0.809 (active). The normalized growth (locus YIL073C, strain SPO22, stronger effect = lower value) was 1.3 (inactive), the normalized growth (locus YIL125W, strain kgd1, stronger effect = lower value) was 0.991 (inactive) and the normalized growth (locus YIR030C, strain dcg1, stronger effect = lower value) was 0.98 (inactive). For the same compound, the normalized growth (locus YJL092W, strain hpr5, stronger effect = lower value) was 1.01 (inactive), the normalized growth (locus YJL095W, strain BCK1 (second series), stronger effect = lower value) was 1 (inactive) and the normalized growth (locus YJL095W, strain BCK1, stronger effect = lower value) was 0.587 (active) and 0.983 (inactive). The normalized growth (locus YJL115W, strain asf1, stronger effect = lower value) was 1.04 (inactive), the normalized growth (locus YJL129C, strain trk1, stronger effect = lower value) was 1.06 (inactive) and the normalized growth (locus YJL134W, strain LCB3, stronger effect = lower value) was 0.988 (inactive). For the same compound, the normalized growth (locus YJL154C, strain vps35, stronger effect = lower value) was 1.04 (inactive), the normalized growth (locus YJL164C, strain tpk1, stronger effect = lower value) was 1.01 (inactive) and the normalized growth (locus YJL166W, strain qcr8, stronger effect = lower value) was 1.01 (inactive). The normalized growth (locus YJL168C, strain set2, stronger effect = lower value) was 0.989 (inactive), the normalized growth (locus YJL187C, strain SWE1 (second series), stronger effect = lower value) was 0.801 (active) and the normalized growth (locus YJL187C, strain SWE1, stronger effect = lower value) was 1.03 (inactive). For the same compound, the normalized growth (locus YJR043C, strain POL32, stronger effect = lower value) was 0.996 (inactive) and the normalized growth (locus YJR066W, strain TOR1, stronger effect = lower value) was 0.948 (inactive).
